Inconclusive results are not listed. A call without a number means that no potency is given here. Active and inactive are the calls of the source. The call rests on the fitted dose curve; in most records, active means well fitted activation curve with a large enough effect in the main read-out, with a control signal flat (not every such curve was filed as active); inconclusive means small, poorly fitted or top-dose-only effect, or effect the other way, or a change in a side signal; inactive means flat fitted curve, though single readings scatter.
Potency means the concentration at half of the fitted maximal effect.

In this assay the target is 3',5'-cyclic-AMP phosphodiesterase 4B (Homo sapiens) (UniProt Q07343). Nature of the assay: qHTS Assay for Inhibitors of PDE-IV (AID 607). The conditions noted are these: HEK293 ACTOne CNG channel cells, membrane potential fluorescence; series mostly up to 22.9 µM. The text has this: NIH Chemical Genomics Center [NCGC]
Chain of 3',5'-cyclic-AMP phosphodiesterase 4B (Homo sapiens) (Q07343 whole entry, looked up): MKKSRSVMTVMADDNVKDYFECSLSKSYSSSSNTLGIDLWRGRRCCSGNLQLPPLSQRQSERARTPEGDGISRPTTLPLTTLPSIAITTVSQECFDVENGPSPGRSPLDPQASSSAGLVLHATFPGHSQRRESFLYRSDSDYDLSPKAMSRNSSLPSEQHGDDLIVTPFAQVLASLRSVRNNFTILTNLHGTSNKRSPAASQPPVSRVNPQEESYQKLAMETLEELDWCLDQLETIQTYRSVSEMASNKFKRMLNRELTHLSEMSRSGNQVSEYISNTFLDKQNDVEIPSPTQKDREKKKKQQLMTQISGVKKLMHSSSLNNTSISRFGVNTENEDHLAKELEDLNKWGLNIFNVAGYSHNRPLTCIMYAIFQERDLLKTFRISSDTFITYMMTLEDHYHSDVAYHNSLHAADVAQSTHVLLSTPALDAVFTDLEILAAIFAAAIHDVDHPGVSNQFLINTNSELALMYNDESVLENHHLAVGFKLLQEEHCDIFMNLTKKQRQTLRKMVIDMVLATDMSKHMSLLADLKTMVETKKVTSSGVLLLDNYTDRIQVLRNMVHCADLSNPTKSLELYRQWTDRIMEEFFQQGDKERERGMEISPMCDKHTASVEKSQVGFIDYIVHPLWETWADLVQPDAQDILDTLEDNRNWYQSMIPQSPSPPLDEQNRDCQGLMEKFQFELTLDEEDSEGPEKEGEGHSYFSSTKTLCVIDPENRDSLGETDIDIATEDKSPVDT
NIH Molecular Libraries Screening Centers Network [MLSCN]
The cyclic nucleotide phosphodiesterases (PDEs) are proteins that catalyze hydrolysis of 3', 5'-cyclic nucleotides, such as cyclic adenosine monophosphate (cAMP) and cyclic guanosine monophosphate (cGMP), to their corresponding 5'-nucleotide monophosphates. These enzymes play an important role in controlling cellular concentrations of cyclic nucleotides and have a central role in a variety of intracellular signaling events. cAMP PDEs are emerging as a promising class of drug targets in asthma and cardiovascular disease therapeutic areas.
There are no commercially available cell-based screening assays for PDE inhibitors: currently biochemical assays are done using pure substrates (cAMP or cGMP) and purified recombinant PDE enzymes. As with other biochemical screens on intracellular targets, false positives and false negatives may result from issues involving cell membrane permeability, cellular metabolism, and the like.
Here we report the development of a cell-based screening assay for cAMP phosphodiesterase (PDE) inhibitors. The assay is based on the BD ACTOne# technology (BD Biosciences) which utilizes a modified cyclic nucleotide-gated channel (CNG) to monitor intracellular cAMP changes in live cells. The CNG channel is localized on the plasma membrane, and opens when the intracellular cAMP level increases, resulting in ion flux and cell membrane depolarization. The influx of cations through the CNG channel can be quantified using membrane potential (MP) dyes. We modified the BD ACTOne technology to allow the detection of PDE inhibitors, and performed an inhibitor screen for PDE-IV, which is expressed endogenously in HEK293 cells. We optimized this assay in homogeneous 1536-well plate assay format for high throughput screening.
NCGC Assay Protocol Summary:
The medium contained 10% FBS (Invitrogen), 2 mM L-glutamine, and 250 ug/ml G418 (Cellgro) and 1 ug/ml puromycin (Clontech). ACTOneTM parental cells (BD Biosciences) were maintained in the same medium without puromycin.
The activity of the CNG channel was measured by BD ACTOneTM membrane potential dye kit (BD Biosciences). Forskolin, a positive control for cAMP activation and RO 20-1724, a PDE inhibitor, were both purchased from Sigma and solublized in DMSO.
Sequence,Parameter,Value,Description
1,Reagent,3 uL,1000 cells/well 1536 TC treated Black plate
3,Compound,0.5 uL,Kalypsys dispense RO 20-1724 100 uM final [A]
4,Reagent,3 uL,BD membrane potential dye
6,Compound,23 nL,Final concentration was 0.7nM to 22.9uM
8,Detector,EX 535 / EM 590 [B],Envision
Footnotes: [A] The stock 2 mM RO 20-1724 PDE inhibitor was made in 10 % DMSO. Parental cell line received 10 uM forskolin + 100 uM RO. [B] Envsion settings: Bottom Excitation 535/20 nm top emission 590/20, gain of 150 and 5 flashes per well.
Keywords: PDE, PDE-IV, cytotoxicity, flourescence, MLSMR, MLSCN, NIH Roadmap, qHTS, NCGC
Turning to `C=CCn1c(=O)c2c(nc(-c3ccc(S(=O)(=O)O)cc3)n2C)n(C)c1=O`, the Potency entry was “inactive”.
With `CC[C@@H]1Cc2cc(O)ccc2C2=C1c1ccc(O)cc1C[C@H]2CC`, the Potency result is “inactive”.
As to `N#Cc1cc2nc(O)c(O)nc2cc1[N+](=O)[O-]`, the Potency entry is “inactive”.
Take `COc1ccc(CCN(C)CCc2ccc(OC)c(OC)c2)cc1OC`: the Potency entry is “inactive”.
In the case of `N#C/C(=C\c1ccc(O)c(O)c1)C(=O)NCCc1ccccc1`, the Potency entry was “inactive”.
The entry for `CCCCCCC/C=C\CCCCCCCCC(=O)O` is “inactive”; for `COc1cc(CC(=O)O)ccc1O` it is “inactive”.
Consider `C[C@H](O)C(=O)C1=Nc2c(nc(N)[nH]c2=O)NC1`, for which the Potency entry is “inactive”.
With `O=[N+]([O-])c1cccc2cn[nH]c12`, the Potency result is “inactive”.
As for `O=C(O)/C(=C/c1c(C(=O)O)[nH]c2cc(Cl)cc(Cl)c12)c1ccccc1`, the Potency result was “inactive”.
On to `COc1ccccc1N1CCN(CCN(C(=O)c2ccc(F)cc2)c2ccccn2)CC1`, for which the Potency result was “inactive”.
Regarding `NC1(C(=O)O)CCCCC1`, the Potency result was “inactive”.
As to `O=C(O)c1cccnc1C(=O)O`, the Potency result is “inactive”.
With `NOCC(=O)O`, the Potency entry was “inactive”.
The value for `Fc1ccc(CN(C2=NCCN2)c2c(Cl)cccc2Cl)cc1` was “inactive”; that for `NCCCNCCCCNCCCN` was “inactive”; that for `S=C(S)N1CCCC1` was “inactive”.
With `CC(N)=O`, the Potency entry was “inactive”.
Regarding `O=C(O)C1CCNCC1`, the Potency result was “inactive”.
With `Oc1cc(O)c2c(c1)O[C@H](c1ccc(O)c(O)c1)[C@@H](O)C2`, the Potency entry is “inactive”.
With `CC(C)(CO)Cc1cc(C(C)(C)C)c(O)c(C(C)(C)C)c1`, the Potency entry is “inactive”.
The value for `N[C@H](C(=O)O)[C@H](O)C(=O)O` was “inactive”.
The entry for `CCCOC(=O)c1c(-c2ccccc2)nc(CC)c(C(=O)SCC)c1CCC` is “inactive”; for `NC/C=C\C(=O)O` it is “inactive”; for `Nc1ncnc2c1ncn2C1CCCC1` it is “inactive”.
With `Cn1c(=O)c2[nH]c(-c3ccc(S(=O)(=O)O)cc3)nc2n(C)c1=O`, the Potency result was “inactive”.
The value for `NC[C@@H]1O[C@H](c2ccccc2)Cc2c1ccc(O)c2O` was “inactive”.
Turning to `N=C(N)c1ccccc1`, the Potency entry is “inactive”.
Regarding `COc1ccccc1N1CCN(CCCCNC(=O)c2ccc3ccccc3c2)CC1`, the Potency entry was “inactive”.
On to `Oc1ccc(Cn2cc[nH]c2=S)cc1`, for which the Potency result is “inactive”.
For the compound `NC1(C(=O)O)CC1`, the Potency result was “inactive”.
In the case of `Nc1nc2[nH]c(=O)cnc2c(=O)[nH]1`, the Potency entry is “inactive”.
As to `N=C(N)SCCc1cnc[nH]1`, the Potency result is “inactive”.
The entry for `OC1(c2ccc(Cl)cc2)CCN(Cc2c[nH]c3ccccc23)CC1` is “inactive”; for `CCc1ccc2c(-c3cccc(Cl)c3)nc(=O)n(CC)c2n1` it is 12 nM (active).
Consider `CNCCNS(=O)(=O)c1cccc2cnccc12`, for which the Potency result is “inactive”.
Regarding `COc1ccc(NC(=O)c2ccc(-c3ccc(-c4noc(C)n4)cc3C)cc2)cc1N1CCN(C)CC1`, the Potency entry is “inactive”.
The entry for `CC(=O)N[C@@H](Cc1c[nH]c2ccccc12)C(=O)OCc1cc(C(F)(F)F)cc(C(F)(F)F)c1` is “inactive”; for `C/C(=C\c1ccc(C(=O)O)cc1)c1ccc2c(c1)C(C)(C)CCC2(C)C` it is “inactive”.
Take `C[C@](Cc1ccc(O)c(O)c1)(NN)C(=O)O`: the Potency entry was “inactive”.

The record behind these values is PubChem BioAssay (NCATS).
